Shiga inhibitor: blocks Shiga toxin action in Vero cells; inhibition, % at 38.7 µM; actives 9.2% (n = 290,000); Vero cells, Shiga toxin protein synthesis inhibition reporter; in the data active = inhibition mostly above about 28%, no sharp cut-off; inactive = mostly below about 43%
Pf growth 96h: inhibits malaria parasite growth, 96 h; P. falciparum luciferase reporter growth, 96 h; Potency, µM (doses to about 28.7 µM), hits mostly inhibitors; actives 6.9% (n = 320,000); AID 504834
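Two parasite generations (96 h, 37 C, 5% CO2) of compound exposure in infected erythrocytes (0.05% parasitemia, 2% hematocrit). Luciferase-reporter P. falciparum; decreased luminescence indicates inhibited growth, aimed at apicoplast-acting delayed death.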
SARS PLP yeast: SARS-CoV PLP inhibition in yeast; S. cerevisiae expressing SARS-CoV PLpro, growth rescue; Potency, µM (series often up to 32.9 µM), usual class: activators; actives 0.19% (n = 330,000); AID 485353; calls by dose curve; note: nearly all actives have a fitted effect of over 55% in size
Pf growth 48h: inhibits P. falciparum growth in the first generation, 48 h; P. falciparum luciferase growth in erythrocytes, 48 h; Potency, µM (series often up to 28.7 µM), usual class: inhibitors; actives 5.9% (n = 310,000); AID 504832
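Luciferase-expressing parasites in RBCs, 2% Hct / 0.1% parasitemia final; RPMI 1640 + 0.5% Albumax; 37 C, 5% CO2, one generation; luminescence read-out, lower signal = inhibition.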
CHX counter: counter-screen for Shiga toxin inhibitors: cycloheximide protein synthesis inhibition. cell reporter, cycloheximide protein synthesis inhibition counterscreen. max response, %. actives 12% (n = 300,000); in the data active = max response mostly above about 13%, no sharp cut-off; inactive = mostly below about 14%; note: read at 38.3 µM for the half of the compounds with a filed dose
NS1 function inh: inhibitors of influenza NS1 protein function. Potency, µM (series often up to 46.1 µM). actives 0.4% (n = 270,000); calls by dose curve; note: actives are rising curves; nearly all actives have a fitted effect of over 50% in size
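In this qHTS, NS1 from influenza A is expressed in budding yeast, where it slows growth. Cells are switched from glucose to 2% galactose medium (pH 6.0, -URA), treated with compound, and growth recovery is read at OD600.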
Numbers stand for hits; . = inactive; ? = inconclusive; / = no result shown; [ ] = remark or other dose. Sampled rows, rich in hits. Any-hit rate of the full collection: about 21%. Unless noted, calls come from the whole dose curve; as a rule, active = well fitted inhibition curve with a large enough effect; inconclusive = small, poorly fitted or top-dose-only effect, or another doubt; inactive = no such curve, though single readings can be large or run the other way.

SMILES	Shiga inhibitor	Pf growth 96h	SARS PLP yeast	Pf growth 48h	CHX counter	NS1 function inh
Cc1cccnc1Nc1nc(-c2ccc(O)c(O)c2)cs1	80	.	.	/	45	?
CCc1cc2c(=O)c(-c3nc4ccccc4[nH]3)coc2c(CN2CCCCC2C)c1O (stereo not drawn)	.	0.738µM	.	1.47µM	.	.
Cc1ccccc1NC(=S)/C(=C(\[O-])c1ccc(C)c([N+](=O)[O-])c1)[n+]1ccccc1	.	.	.	.	.	.
Cc1coc(C)c1C(=O)Nc1ccc2ccccc2c1	90.1	.	.	.	63.8	.
COc1ccccc1CN(Cc1cc2cc(C)ccc2[nH]c1=O)Cc1nnnn1CC1CCCO1 (stereo not drawn)	.	10µM	.	7.4µM	.	.
O=C(NC(Cc1ccccc1)C(=O)N1CCC2(CC1)OCCO2)C1CCCCC1 (stereo not drawn)	.	/	.	.	.	.
COc1cccc(-c2cc3nc(-c4ccccc4)cc(N4CCC5(CC4)OCCO5)n3n2)c1	.	.	.	13µM	.	.
S=c1[nH]nc(CN2CCCCC2)n1Cc1ccccc1	.	.	.	3.7µM	.	.
COc1cc(NC(=O)COc2ccc(C)c(C)c2)ccc1NC(=O)c1ccco1	.	.	.	7.38µM	.	.
Nc1nc(-c2ccc(Br)cc2)cs1	88	.	.	.	20	.
COc1ccc(S(=O)(=O)N2CCOCC2)cc1C(=O)N(C)Cc1ccco1	/	/	.	/	/	/
NCCSC1CC(=O)N(c2ccc(F)cc2)C1=O (stereo not drawn)	.	9.3µM	.	.	8.3	.
CC(=O)N1c2ccc(S(=O)(=O)NCC3CCC(C(=O)NCc4ccccc4)CC3)cc2CC1C (stereo not drawn)	.	.	.	?	.	.
Cn1c(=O)[nH]c(=O)c2c1nc(N1CCN(c3cccc(Cl)c3)CC1)n2CCCc1ccccc1	.	.	.	.	.	.
COc1cc(/C=C2\C(=O)N(CCC#N)N=C2C)ccc1OCC(=O)Nc1ccccc1	66	.	.	.	63	.
O=C1CC(=O)N(c2ccccc2)N1c1ccccc1	.	.	?	.	.	.
O=C(CN1CCCC1=O)NC1CCCc2c1cnn2-c1cc(F)cc(F)c1 (stereo not drawn)	.	.	.	.	22.4	.
Cc1cc(C(=O)Nc2cnn(Cc3ccc(Cl)cc3Cl)c2)no1	35	.	.	4.1µM	15	.
CCCCCOc1ccc(CSC(=N)N)cc1[N+](=O)[O-]	.	0.465µM	.	?	.	.
Cc1ccc2nsnc2c1NC(=O)c1sc2ccccc2c1Cl	.	.	.	.	.	.
O=C(CCc1ccccn1)N1CCCC(N2CCN(c3cccc(C(F)(F)F)c3)CC2)C1 (stereo not drawn)	.	?	.	?	.	.
CSc1nn2c(C(F)(F)F)cc(C(F)(F)F)nc2c1C(=O)O	.	.	.	.	.	.
C[N+]1(C)CCC[C@H]1C(=O)[O-]	.	/	/	/	.	/
COc1ccc(C2CC(=O)Oc3c(C(CCN4CCCC(C)C4)c4ccc(N(C)C)cc4)c(OC)cc(OC)c32)cc1 (stereo not drawn)	.	?	.	?	.	.
O=C(c1ccc(Cl)cc1)c1coc2ccc(O)cc12	73	.	.	.	43	.
SMILES	Shiga inhibitor	Pf growth 96h	SARS PLP yeast	Pf growth 48h	CHX counter	NS1 function inh
CCc1nc(SCc2ccc(C(=O)OC)o2)c2c(=O)n(C)c(=O)n(C)c2n1	.	2.62µM	.	8.28µM	.	.
O=C(Nc1ccc(O)cc1)c1c(O)c2c([nH]c1=O)CCCC2	146.2	.	.	.	44.4	/
COc1ccccc1CCN1CCCC(CN(C)C(=O)c2ccoc2)C1 (stereo not drawn)	.	.	.	.	.	.
OC[C@@H]1CCCN1Cc1nc(-c2cccs2)no1	51	?	.	.	19	.
COc1ccc(/C=N/NC(=O)C(=O)N2CCCC2)cc1	.	?	.	.	36.2	.
CC(C)C(CO)NC(=O)CC(=O)NC(CO)C(C)C (stereo not drawn)	.	.	.	.	.	.
CN(C)c1ccc(C(=O)OCC(=O)c2cccs2)cc1	70.6	9.28µM	.	.	45.0	.
CC(NC(=O)COc1cccnc1[N+](=O)[O-])c1ccc(Cl)cc1 (stereo not drawn)	.	.	.	.	.	.
Cc1ccc(CNC(=O)Nc2ccc(F)cc2F)n1C	.	.	.	.	.	.
Fc1ccc(-c2cc3nc(-c4ccccc4)cc(N4CCN(CCN5CCOCC5)CC4)n3n2)cc1	.	.	.	1µM	.	.
Cc1cc2c(c(=O)o1)C1O[C@](c3ccsc3)(Cc3ccccc31)O2	.	?	.[6.58 µM]	1.9µM	.	?
O=C(O)C1CCN(S(=O)(=O)c2ccc(N3CCCC3C(=O)O)c([N+](=O)[O-])c2)CC1 (stereo not drawn)	.	.	.	.	.	.
O[C@H](CNc1ccccn1)c1ccccc1	/	/	/	/	/	.
C[n+]1cccc(C(=O)N/N=C/c2ccc3c(c2)OCO3)c1	.	.	.	.	.	.
CN(C(=O)COC(=O)C1CCN(S(=O)(=O)c2ccc3c(c2)OCCO3)CC1)C1CCS(=O)(=O)C1 (stereo not drawn)	/	.	.	.	/	/
CCOC(=O)c1c(/N=C/c2cc(C)ccc2O)sc2c1CCN(C)C2	.	?	.	.	.	.
Cc1c(Cl)c(-c2n[nH]c(=S)n2-c2ccccc2)nn1C	.	.	.	.	.	.
CCn1ncc(C(=O)Nc2cccc(Cl)c2)c1C	30	.	.	.	67	.
COCC(C)NC(=O)c1ccc2c(c1)S(=O)(=O)c1ccccc1C2=O (stereo not drawn)	.	?	.	.	.	.
O/N=C1\CCCc2ccc(Cl)cc21	.	.	.	.	.	.
Cc1ccc(N=CC2=C(O)CC(C)(C)CC2=O)nc1	.	?	.	/	.	.
CO/N=C(/C(=O)N[C@@H]1C(=O)N2C(C(=O)O)=C(CSc3cnns3)CS[C@H]12)c1csc(N)n1	/	.	/	.	/	/
Cc1ccc(S(=O)(=O)N2CCc3ccccc3C2CC(=O)O)cc1 (stereo not drawn)	.	.	.	.	.	.
COc1ccc(Br)cc1/C=N/NC(=O)c1ccc(COc2ccc3c(c2)CCC3)o1	.	.	.	?	.	.
CCNS(=O)(=O)c1ccc(NC(=O)c2ccc(Cn3cc(Br)cn3)o2)cc1	.	12µM	.	.	.	.
SMILES	Shiga inhibitor	Pf growth 96h	SARS PLP yeast	Pf growth 48h	CHX counter	NS1 function inh
O=C(O)c1ccc(N/N=C/c2ccc(-c3cccc(Cl)c3)o2)cc1	82.5	.	.	.	60.1	.
S=C(Nc1cccc(Cl)c1Cl)N1CCCC1	.	?	.	.	.	.
COc1cc2[nH]c(C(=O)N3CCc4ccccc43)cc2c(OC)c1OC	47	.	.	.	30	.
CN(C)c1nc2c(c(=O)[nH]c(=O)n2C)n1CCOc1ccccc1	/	.	.	.	.	.
O=C(/C=C/c1ccco1)NCC1(c2ccccc2)CCCC1	48	.	.	?	105	.
COc1ccc(-c2nc3ccc([N+](=O)[O-])cc3[nH]2)cc1	57.5	?	.	.	60.1	.
CCCCn1cnc2c(c(-c3ccccc3)c(-c3ccccc3)n2Cc2ccco2)c1=N	.	2.3µM	.	4.1µM	.	.
O=C(NCc1ccco1)C1CCN(S(=O)(=O)c2ccccc2C(F)(F)F)CC1	/	?	.	10µM	/	/

Assay outcomes (PubChem)
